{"source": "the supplement of paper PMC10681739", "key": {"[1]": {"molecular_target": "T1, ETS1 (UniProt P14921)", "T1 sequence": "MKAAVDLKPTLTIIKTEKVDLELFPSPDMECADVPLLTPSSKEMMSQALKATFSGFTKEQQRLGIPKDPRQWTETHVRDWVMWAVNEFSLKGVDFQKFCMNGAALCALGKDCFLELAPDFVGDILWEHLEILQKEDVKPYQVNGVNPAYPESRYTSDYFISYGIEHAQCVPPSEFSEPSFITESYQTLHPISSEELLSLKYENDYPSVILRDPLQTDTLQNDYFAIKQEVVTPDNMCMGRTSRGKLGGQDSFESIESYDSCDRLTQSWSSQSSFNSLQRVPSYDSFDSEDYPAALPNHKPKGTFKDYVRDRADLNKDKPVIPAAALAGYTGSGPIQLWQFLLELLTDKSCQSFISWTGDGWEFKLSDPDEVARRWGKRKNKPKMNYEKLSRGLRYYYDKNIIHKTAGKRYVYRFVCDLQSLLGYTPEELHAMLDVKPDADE", "test": "ETS1 binding intensity (PBM fluorescence), ETS1 alone (arbitrary fluorescence units); higher = stronger binding", "conditions": "ETS1 concentration 1 nM; RUNX1 concentration 0 nM"}, "[2]": {"molecular_target": "T1, ETS1", "test": "ETS1 binding intensity (PBM fluorescence) in presence of RUNX1, normalised to ETS1-only experiment (arbitrary fluorescence units); higher = stronger binding", "conditions": "ETS1 concentration 1 nM; RUNX1 concentration 25 nM"}, "[3]": {"molecular_target": "RUNX1 (UniProt Q01196)", "sequence (Q01196 whole entry)": "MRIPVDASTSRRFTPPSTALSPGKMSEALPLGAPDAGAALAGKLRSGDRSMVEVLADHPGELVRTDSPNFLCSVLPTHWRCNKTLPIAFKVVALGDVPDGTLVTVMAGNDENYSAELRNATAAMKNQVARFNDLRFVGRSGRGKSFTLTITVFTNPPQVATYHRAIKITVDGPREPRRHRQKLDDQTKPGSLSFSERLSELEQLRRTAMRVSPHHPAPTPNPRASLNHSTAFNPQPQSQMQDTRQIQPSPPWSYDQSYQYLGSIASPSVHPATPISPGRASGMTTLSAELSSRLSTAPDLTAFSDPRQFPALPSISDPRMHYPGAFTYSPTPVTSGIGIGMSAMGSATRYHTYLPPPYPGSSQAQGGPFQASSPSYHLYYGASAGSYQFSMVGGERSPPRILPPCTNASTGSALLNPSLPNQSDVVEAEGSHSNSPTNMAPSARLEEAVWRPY", "test": "RUNX1 binding intensity (PBM fluorescence) in presence of ETS1, normalised to RUNX1-only experiment (arbitrary fluorescence units); higher = stronger binding", "conditions": "RUNX1 concentration 2 nM; ETS1 concentration 25 nM", "protocol": "(§1)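 Cooperative gcPBM on 36-bp genomic probes with neighbouring ETS1 and RUNX1 sites. Recombinant human RUNX1 (2 nM) was incubated alone or with ETS1 (25 nM) and detected with anti-RUNX1 antibody plus Alexa488 secondary. Values are medians over 4 replicate spots; the RUNX1+ETS1 data were normalised to the RUNX1-only data. The probes sit in constant array flanks that are not printed.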"}, "[4]": {"molecular_target": "RUNX1 (UniProt Q01196)", "test": "RUNX1 binding intensity (PBM fluorescence), RUNX1 alone (arbitrary fluorescence units); higher = stronger binding", "conditions": "RUNX1 concentration 2 nM; ETS1 concentration 0 nM", "protocol": "as §1"}}, "data": [{"sequence": "ATGGCGAAGCAGGATGCCCTCAACCCACATACGGCA", "values": [{"measurement": "ETS1 binding intensity", "setting": "[1]", "value": 638}, {"measurement": "ETS1 binding intensity", "setting": "[2]", "value": 927}, {"measurement": "RUNX1 binding intensity", "setting": "[3]", "value": 1000}]}, {"sequence": "GGGGAAAGGAAGAGGAAACCGCGAGTGCAAAGGCCC", "values": [{"measurement": "ETS1 binding intensity", "setting": "[1]", "value": 679}, {"measurement": "ETS1 binding intensity", "setting": "[2]", "value": 1580}, {"measurement": "RUNX1 binding intensity", "setting": "[3]", "value": 2330}]}, {"sequence": "TGGGGCTAGGCTTCCGGGGCTCTGCGGTCCTCGGCC", "values": [{"measurement": "ETS1 binding intensity", "setting": "[1]", "value": 481}, {"measurement": "ETS1 binding intensity", "setting": "[2]", "value": 623}, {"measurement": "RUNX1 binding intensity", "setting": "[3]", "value": 1180}]}, {"sequence": "GGCTGCAGGAAGTGGGAAGGTGTGGCTTTGAGTCTC", "values": [{"measurement": "ETS1 binding intensity", "setting": "[1]", "value": 1830}, {"measurement": "ETS1 binding intensity", "setting": "[2]", "value": 2460}, {"measurement": "RUNX1 binding intensity", "setting": "[3]", "value": 1820}]}, {"sequence": "CAGCTTTCCGGCCTGCAGCACAGGCAATGTGGTTTT", "values": [{"measurement": "ETS1 binding intensity", "setting": "[1]", "value": 341}, {"measurement": "ETS1 binding intensity", "setting": "[2]", "value": 554}, {"measurement": "RUNX1 binding intensity", "setting": "[3]", "value": 2150}]}, {"sequence": "GCACCCGGCACTACTTCCCGACCCGCATCCCCCGCC", "values": [{"measurement": "ETS1 binding intensity", "setting": "[1]", "value": 689}, {"measurement": "ETS1 binding intensity", "setting": "[2]", "value": 683}, {"measurement": "RUNX1 binding intensity", "setting": "[3]", "value": 1320}]}, {"sequence": "CACTTCCTGTCAAAGCCAGTTCCTTAACCGCTTAGG", "values": [{"measurement": "RUNX1 binding intensity", "setting": "[4]", "value": 948}, {"measurement": "RUNX1 binding intensity", "setting": "[3]", "value": 2930}]}, {"sequence": "AGCTTCCGAGTCTGTTGTGGAGTGGGAACCGCGACT", "values": [{"measurement": "RUNX1 binding intensity", "setting": "[4]", "value": 724}, {"measurement": "RUNX1 binding intensity", "setting": "[3]", "value": 1020}]}, {"sequence": "GAGTTCTCCGCTTCCTTGCGGCCGGCGGGATTAGCC", "values": [{"measurement": "RUNX1 binding intensity", "setting": "[4]", "value": 907}, {"measurement": "RUNX1 binding intensity", "setting": "[3]", "value": 1030}]}, {"sequence": "GCACTACATTTCCCAGCTTTCCTCGCGGTAAAGAGA", "values": [{"measurement": "ETS1 binding intensity", "setting": "[1]", "value": 456}, {"measurement": "ETS1 binding intensity", "setting": "[2]", "value": 429}, {"measurement": "RUNX1 binding intensity", "setting": "[3]", "value": 1270}]}, {"sequence": "AGCTTCCTGTTTGGCCTTGCTGATGTCACCGCATTA", "values": [{"measurement": "ETS1 binding intensity", "setting": "[1]", "value": 729}, {"measurement": "ETS1 binding intensity", "setting": "[2]", "value": 1090}, {"measurement": "RUNX1 binding intensity", "setting": "[3]", "value": 2360}]}, {"sequence": "TTGTTCCACCCCCGCGGAAACCGCTGCTCGCTGGGC", "values": [{"measurement": "RUNX1 binding intensity", "setting": "[4]", "value": 913}, {"measurement": "RUNX1 binding intensity", "setting": "[3]", "value": 965}]}, {"sequence": "GCGGCTTTGTACGGAAACCCACACACATTGTTATTT", "values": [{"measurement": "RUNX1 binding intensity", "setting": "[4]", "value": 984}, {"measurement": "RUNX1 binding intensity", "setting": "[3]", "value": 1020}]}, {"sequence": "CCCTTCCTGTGAGGGAGGTTCCAGTTCCCACAGCGG", "values": [{"measurement": "RUNX1 binding intensity", "setting": "[4]", "value": 782}, {"measurement": "RUNX1 binding intensity", "setting": "[3]", "value": 1670}]}, {"sequence": "CCACCTCCTCCGGACGCCGCCCGCAACTGAGCATGC", "values": [{"measurement": "RUNX1 binding intensity", "setting": "[4]", "value": 1030}, {"measurement": "RUNX1 binding intensity", "setting": "[3]", "value": 1230}]}, {"sequence": "TAGCATGTGAGCTTCCTGTGGGTTTGTGCAGCCCCA", "values": [{"measurement": "ETS1 binding intensity", "setting": "[1]", "value": 616}, {"measurement": "ETS1 binding intensity", "setting": "[2]", "value": 654}, {"measurement": "RUNX1 binding intensity", "setting": "[3]", "value": 1440}]}]}
